In this test the target is RUNX1 (UniProt Q01196). Briefly: RUNX1 binding intensity (PBM fluorescence) in presence of ETS1, normalised to RUNX1-only experiment (arbitrary fluorescence units); higher = stronger binding. Particulars: RUNX1 concentration 2 nM; ETS1 concentration 25 nM. Here is the method:
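Cooperative gcPBM on 36-bp genomic probes with neighbouring ETS1 and RUNX1 sites. Recombinant human RUNX1 (2 nM) was incubated alone or with ETS1 (25 nM) and detected with anti-RUNX1 antibody plus Alexa488 secondary. Values are medians over 4 replicate spots; the RUNX1+ETS1 data were normalised to the RUNX1-only data. The probes sit in constant array flanks that are not printed.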
Chain of RUNX1 (Q01196 whole entry): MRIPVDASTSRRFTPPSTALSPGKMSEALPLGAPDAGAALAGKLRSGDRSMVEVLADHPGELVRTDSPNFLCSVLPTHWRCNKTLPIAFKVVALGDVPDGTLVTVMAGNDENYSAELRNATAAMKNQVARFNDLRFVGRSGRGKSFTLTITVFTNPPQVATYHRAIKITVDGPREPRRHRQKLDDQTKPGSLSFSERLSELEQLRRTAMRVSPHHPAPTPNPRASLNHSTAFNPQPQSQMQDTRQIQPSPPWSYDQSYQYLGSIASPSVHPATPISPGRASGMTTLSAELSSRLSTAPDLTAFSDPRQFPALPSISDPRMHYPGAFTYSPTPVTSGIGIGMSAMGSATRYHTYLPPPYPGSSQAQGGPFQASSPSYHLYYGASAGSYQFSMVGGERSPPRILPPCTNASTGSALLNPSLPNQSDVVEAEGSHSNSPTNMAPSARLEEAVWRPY
For GCAGGGGCCCATTTCCTGCCACAAGCCCACACAGGA, the RUNX1 binding intensity turned out to be 1750.

As for TCCTAAAGCAGGAAATAGTGAGGCTACCGCAGTGTC, the RUNX1 binding intensity amounted to 1090.

Take ACCCGGATGTCGTTGGGCAGGAACTGCGGTGAGGGC: the RUNX1 binding intensity came out at 1490.

Consider GACCTGGGCAGGAAGAGCGGCATGTGGGGCCCCCTG, for which the RUNX1 binding intensity turned out to be 874.

As for GGACTTCCTGAACTGGGAGGTCACCGACCACAACCT, the RUNX1 binding intensity was found to be 1740.

Regarding CTAACCCTGCTTCCTCTTAGTGGTTTCCCCCAACCT, the RUNX1 binding intensity was 3220.

For CAAGCACATTACGGAAGAGGCTGACCGCAAATACGA, the RUNX1 binding intensity is 6950.

On to TCCAGTGCCGCCGCCGGAAAACCGCAGCGGCGGCGG, for which the RUNX1 binding intensity amounted to 10200.

Regarding TCTAGTAAAAGAGGAAGTTCTTAACCACATTTCCAT, the RUNX1 binding intensity came out at 1620.

As for GCCCGCGGCTCCGGAAGCGGCTGCGGCCCCGACCGG, the RUNX1 binding intensity was 1040.

With TACAGCTGGAACGTCCTGTGGTTAACATTCTGCTCT, the RUNX1 binding intensity is 1970.

Consider TTGAATATGAAAGGAAGTGGTTAGGTGATGTGTTCT, for which the RUNX1 binding intensity came to 1350.

On to CCCCTGCCCCTTCCTGGAAGGCTGCGGTGTAACACC, for which the RUNX1 binding intensity is 1780.

On to GCACCGTACCCGGAACTGCTCCCTCCCGCAGGCGCA, for which the RUNX1 binding intensity amounted to 950.

As to CCCCTTCCCGTTCTCCGAAAGTGCGCGGGTTGGAGC, the RUNX1 binding intensity turned out to be 1230.

For CTTCAGCCGCCACTTCCCCGCCCCCGCAGCCCGACA, the RUNX1 binding intensity was determined as 1290.

As for TCCTTTTCCGGTGGCGGCGCCGCGCGGTGAGGTTGT, the RUNX1 binding intensity is 1880.

As for CCAACGAGCACTTCCGCTTCCCGCAGCTCCAGCGGC, the RUNX1 binding intensity was 2650.

For the sequence GTTCTTCCACGTCCGCGTTACCCACAACGGCAGTGG, the RUNX1 binding intensity worked out at 1090.

Regarding GTTTCTCTGGCCAGGAAATTGAGGTTTCTGTTAGTC, the RUNX1 binding intensity was found to be 1660.

As to TACCCAGAAAGGAAGTGGAACCTGCGGTGAGGCCCC, the RUNX1 binding intensity stood at 1950.

As for CACTGATTAAGAGGAAGTGTGTGTGGTTATTACCGT, the RUNX1 binding intensity was 1170.

As to CGAACTCCCGTCCGGCCGCGCCCGCAGCCCGCCGCC, the RUNX1 binding intensity was 1130.

On to ACGAGAGTCTAGAGGAAACCAACCCGCAACTCACTG, for which the RUNX1 binding intensity was 868.

In the case of GGCGGATGGGGAGAAGAGAGTGGCTGTGGTCTCTGG, the RUNX1 binding intensity came to 712.

In the case of CTGCCTTTCCTGCTAGGGTACAAACCACAGCCTTAG, the RUNX1 binding intensity worked out at 1640.

On to CTGCTGCCGCGAACAGGAAACCACTACAATCAGGAG, for which the RUNX1 binding intensity turned out to be 1100.

On to ATAAACAGGAAGCTGAGTATGTGACCACAGACATTC, for which the RUNX1 binding intensity was 1630.

In the case of TGCTTAGCGGGAAGTGCTTACACCACAAAACAAGAC, the RUNX1 binding intensity is 1750.

Take CAGCTTTCCGGCCTGCAGCACAGGCAATGTGGTTTT: the RUNX1 binding intensity amounted to 2150.

As to TCCTGTAGTTTCCGGCTGAAGTGGTAAGGTTTTTGA, the RUNX1 binding intensity was found to be 1750.

Consider TTATGCCTCAGGATGAACGAACCTCAAACACCCAGG, for which the RUNX1 binding intensity came to 858.

On to GAGCATAGCCTAGCAGGATGTGGTTAAATACATTTG, for which the RUNX1 binding intensity was 1970.

Turning to GCTCAAGTACCGGAAAGGCCCGCAGAAAGAAGGGCA, the RUNX1 binding intensity was 1060.

On to TGTGATAAGGATGTTCGTGTGCCTTGTGGTCAGGTG, for which the RUNX1 binding intensity turned out to be 905.

As to AGAAGCAGGCATGCAGGATGTGGTTAGTGCATGGTA, the RUNX1 binding intensity is 3740.

Consider GTGGCGAAAGTGCGGATGCGAAACCGCTGGCTCGGC, for which the RUNX1 binding intensity stood at 881.

For GTAGGGAAGACGGGATGTGGGTTTTCAGCCGTGGCC, the RUNX1 binding intensity was found to be 2520.

Take ACTGCACGGCTGGGAGGATGTGGTCACACACGCCAC: the RUNX1 binding intensity worked out at 1350.

CTGTCTGCTTCCCGTGGCCAGCCCTGACCGCGGCCC: the RUNX1 binding intensity is 1430.

The values are drawn from the supplement of paper PMC10681739.
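Also: Full-length recombinant human ETS1 or RUNX1 bound to double-stranded 36-bp genomic probes on microarrays, detected by protein-specific primary antibody and Alexa488 secondary, spot fluorescence as median of four replicate spots.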
